Laboratory results taken from PubChem BioAssay (EPA / NIEHS).
Calls of active or inactive are those of the source. The calls were made as follows: active = hit-call score of the fitted dose curve at least 0.9, where 1 is the maximum; inactive = score below 0.9.

What was measured:
Settings in all cases: mRNA level, 48 h; actives raise or lower the signal
[1] = read-out: Bcl-2 (BAD) gene, BAD (gene 572); experiment: LTEA_HepaRG_BAD: Life Technologies and Expression Analysis (LTEA) Assay for Bcl-2 (BAD) gene using HepaRG (AID 2283469)
Outline: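 HepaRG, 48 h exposure, 8-pt half-log curve from 100 uM in 0.5% DMSO, duplicates. Readout: TaqMan qRT-PCR for BAD mRNA, housekeeping-normalised (ACTB/GAPDH/POLR2A); gain or loss fitted against DMSO baseline.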

[2] = read-out: Bcl-2 (BAX) gene, BAX (gene 581); experiment: LTEA_HepaRG_BAX: Life Technologies and Expression Analysis (LTEA) Assay for Bcl-2 (BAX) gene using HepaRG (AID 2283470)
Outline: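 qRT-PCR read-out of BAX mRNA, normalized to three housekeeping genes, after 48 h chemical exposure of human HepaRG cells in serum-free induction medium; eight-point half-log series, top 100 uM, 0.5% DMSO vehicle; bidirectional fit versus DMSO.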

[3] = read-out: adenosine kinase (ADK) gene, ADK (gene 132); experiment: LTEA_HepaRG_ADK: Life Technologies and Expression Analysis (LTEA) Assay for adenosine kinase (ADK) gene using HepaRG (AID 2283471)
Outline: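 Differentiated HepaRG cells dosed 48 h in serum-free induction medium, 0.5% DMSO vehicle, eight half-log concentrations from 100 uM, in duplicate. ADK mRNA by TaqMan qRT-PCR normalised to ACTB, GAPDH, POLR2A; bidirectional fit versus DMSO.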

[4] = read-out: Alpha-fetoprotein (AFP) gene, AFP (gene 174); experiment: LTEA_HepaRG_AFP: Life Technologies and Expression Analysis (LTEA) Assay for Alpha-fetoprotein (AFP) gene using HepaRG (AID 2283472)
Outline: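 qRT-PCR (Fluidigm TaqMan) readout of AFP transcript, normalized to three housekeeping genes, fitted bidirectionally against 0.5% DMSO baseline. HepaRG cells received chemicals for 48 h in serum-free induction medium, top concentration 100 uM, half-log steps.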

[5] = read-out: BCL2L11 (gene 10018); experiment: LTEA_HepaRG_BCL2L11: Life Technologies and Expression Analysis (LTEA) Assay for Bcl-2 (BCL2L11) gene using HepaRG (AID 2283473)
Outline: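 Read-out is BCL2L11 transcript level by qRT-PCR, normalized to three housekeeping genes and fitted bidirectionally against 0.5% DMSO vehicle. HepaRG cells received chemicals for 48 h in serum-free induction medium, 100 uM down in half-log dilutions.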

[6] = read-out: Apolipoprotein A-V (APOA5) gene, APOA5 (gene 116519); experiment: LTEA_HepaRG_APOA5: Life Technologies and Expression Analysis (LTEA) Assay for Apolipoprotein A-V (APOA5) gene using HepaRG (AID 2283474)
Outline: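 Readout is APOA5 transcript level by qRT-PCR on Fluidigm dynamic arrays, normalized to three housekeeping genes. HepaRG cultures received chemicals for 48 h at up to 100 uM (half-log steps, 0.5% DMSO), with gain or loss scored relative to DMSO.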

[7] = read-out: Apoptosis regulator Bcl-2 (Homo sapiens) (UniProt P10415); experiment: LTEA_HepaRG_BCL2: Life Technologies and Expression Analysis (LTEA) Assay for Bcl-2 gene using HepaRG (AID 2283475)
Outline: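 qRT-PCR read-out (Fluidigm TaqMan) of BCL2 transcript, normalised to three housekeeping genes, after 48 h chemical exposure of HepaRG cells; 8-point half-log series, top 100 uM, 0.5% DMSO vehicle. Gain or loss of signal fitted relative to DMSO baseline.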

[8] = read-out: Bcl-2 (BID) gene, BID (gene 637); experiment: LTEA_HepaRG_BID: Life Technologies and Expression Analysis (LTEA) Assay for Bcl-2 (BID) gene using HepaRG (AID 2283476)
Outline: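 HepaRG, 48 h exposure, 8-pt half-log series, top 100 uM, 0.5% DMSO vehicle, duplicates. Readout: BID mRNA by TaqMan qRT-PCR; housekeeping-normalized; bidirectional curve fit vs DMSO baseline.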

[9] = read-out: Caspase-3 (Homo sapiens) (UniProt P42574); experiment: LTEA_HepaRG_CASP3: Life Technologies and Expression Analysis (LTEA) Assay for cysteine-aspartic acid protease (CASP3) using HepaRG (AID 2283477)
Outline: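 Read-out is CASP3 mRNA level by TaqMan qRT-PCR in human HepaRG cells after 48 h chemical exposure. Eight half-log concentrations topping at 100 uM were tested in 0.5% DMSO; gain or loss was fitted relative to DMSO.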

[10] = read-out: Cytochrome P450 (CYP24A1), CYP24A1 (gene 1591); experiment: LTEA_HepaRG_CYP24A1: Life Technologies and Expression Analysis (LTEA) Assay for Cytochrome P450 (CYP24A1) using HepaRG (AID 2283478)
Outline: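 HepaRG, 48 h chemical exposure, 8-pt half-log CRC from 100 uM, 0.5% DMSO vehicle, duplicates. Endpoint: CYP24A1 mRNA by Fluidigm TaqMan qRT-PCR, normalized ACTB/GAPDH/POLR2A; gain/loss fit vs DMSO.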

[11] = read-out: Cytochrome P450 (CYP1A2), CYP1A2 (gene 1544); experiment: LTEA_HepaRG_CYP1A2: Life Technologies and Expression Analysis (LTEA) Assay for Cytochrome P450 (CYP1A2) using HepaRG (AID 2283479)
Outline: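 CYP1A2 transcript induction or loss, quantified by Fluidigm qRT-PCR against three housekeeping genes, was fitted bidirectionally against 0.5% DMSO controls. Human HepaRG cells received eight half-log concentrations from 100 uM over 48 h.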

[12] = read-out: cysteine-aspartic acid protease (CASP8), CASP8 (gene 841); experiment: LTEA_HepaRG_CASP8: Life Technologies and Expression Analysis (LTEA) Assay for cysteine-aspartic acid protease (CASP8) using HepaRG (AID 2283480)
Outline: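 qRT-PCR readout of CASP8 mRNA, normalized to three housekeeping genes, after 48 h chemical exposure of HepaRG cells; 8-point half-log series, top 100 uM, 0.5% DMSO vehicle. Bidirectional curve fitting against DMSO baseline.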

[13] = read-out: Cytochrome P450 (CYP2B6), CYP2B6 (gene 1555); experiment: LTEA_HepaRG_CYP2B6: Life Technologies and Expression Analysis (LTEA) Assay for Cytochrome P450 (CYP2B6) using HepaRG (AID 2283481)
Outline: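 HepaRG cells plated 48 h, switched to serum-free induction medium, then dosed 48 h (8 points, half-log from 100 uM, 0.5% DMSO). RNA isolated; CYP2B6 expression measured by qRT-PCR; gain or loss fitted relative to DMSO.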

[14] = read-out: Cytochrome P450 2C19 (Homo sapiens) (UniProt P33261); experiment: LTEA_HepaRG_CYP2C19: Life Technologies and Expression Analysis (LTEA) Assay for CYP2C19 using HepaRG (AID 2283482)
Outline: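 Transcript levels of CYP2C19 were quantified by qRT-PCR after HepaRG cells were treated for 48 hours with test chemicals up to 100 uM (eight half-log concentrations, 0.5% DMSO vehicle). Gain or loss of signal was fitted relative to DMSO.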

[15] = read-out: CYP2C8 (gene 1558); experiment: LTEA_HepaRG_CYP2C8: Life Technologies and Expression Analysis (LTEA) Assay for CYP2C8 using HepaRG (AID 2283483)
Outline: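 HepaRG (human liver line), 48 h chemical exposure, 8-pt half-log series from 100 uM, 0.5% DMSO vehicle. Readout: CYP2C8 transcript by qRT-PCR, housekeeping-normalized. Bidirectional fit vs DMSO baseline.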

[16] = read-out: CYP2C9 (gene 1559); experiment: LTEA_HepaRG_CYP2C9: Life Technologies and Expression Analysis (LTEA) Assay for CYP2C9 using HepaRG (AID 2283484)
Outline: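 HepaRG, 48 h dosing, 8-pt half-log series, top 100 uM, 0.5% DMSO vehicle. Read-out: CYP2C9 transcript by TaqMan qRT-PCR, housekeeping-normalized (ACTB/GAPDH/POLR2A). Gain or loss fitted vs DMSO baseline.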

[17] = read-out: CYP2E1 (gene 1571); experiment: LTEA_HepaRG_CYP2E1: Life Technologies and Expression Analysis (LTEA) Assay for CYP2E1 using HepaRG (AID 2283485)
Outline: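 CYP2E1 transcript was measured by TaqMan qRT-PCR in human HepaRG cultures after 48 h chemical exposure (top 100 uM, half-log steps, 0.5% DMSO vehicle). Housekeeping-gene normalization; gain or loss fitted relative to DMSO baseline.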

[18] = read-out: CYP4A11 (gene 1579); experiment: LTEA_HepaRG_CYP4A11: Life Technologies and Expression Analysis (LTEA) Assay for CYP4A11 using HepaRG (AID 2283486)
Outline: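 HepaRG, 48 h chem exposure, 8 conc (100 uM top, half-log), 0.5% DMSO vehicle; qRT-PCR readout, housekeeping-gene normalized; bidirectional curve fit vs DMSO baseline.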

[19] = read-out: Cytochrome P450 3A4 (Homo sapiens) (UniProt P08684); experiment: LTEA_HepaRG_CYP3A4: Life Technologies and Expression Analysis (LTEA) Assay for CYP3A4 using HepaRG (AID 2283487)
Outline: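 Differentiated HepaRG cells in serum-free induction medium exposed in duplicate for 48 h to 8 half-log concentrations up to 100 uM in 0.5% DMSO. CYP3A4 mRNA measured by qRT-PCR normalized to ACTB, GAPDH and POLR2A; bidirectional fit versus DMSO.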

[20] = read-out: DNA damage-inducible transcript 3 (DDIT3), DDIT3 (gene 1649); experiment: LTEA_HepaRG_DDIT3: Life Technologies and Expression Analysis (LTEA) Assay for DNA damage-inducible transcript 3 (DDIT3) using HepaRG (AID 2283488)
Outline: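 qRT-PCR readout (Fluidigm TaqMan), housekeeping-normalized to ACTB, GAPDH, POLR2A. HepaRG cells, 48 h exposure, 8-point half-log series from 100 uM in 0.5% DMSO, duplicates. Gain or loss of signal fitted against DMSO baseline.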

Measured: AC50

Sequence of Cytochrome P450 3A4 (Homo sapiens) (P08684 whole entry, looked up): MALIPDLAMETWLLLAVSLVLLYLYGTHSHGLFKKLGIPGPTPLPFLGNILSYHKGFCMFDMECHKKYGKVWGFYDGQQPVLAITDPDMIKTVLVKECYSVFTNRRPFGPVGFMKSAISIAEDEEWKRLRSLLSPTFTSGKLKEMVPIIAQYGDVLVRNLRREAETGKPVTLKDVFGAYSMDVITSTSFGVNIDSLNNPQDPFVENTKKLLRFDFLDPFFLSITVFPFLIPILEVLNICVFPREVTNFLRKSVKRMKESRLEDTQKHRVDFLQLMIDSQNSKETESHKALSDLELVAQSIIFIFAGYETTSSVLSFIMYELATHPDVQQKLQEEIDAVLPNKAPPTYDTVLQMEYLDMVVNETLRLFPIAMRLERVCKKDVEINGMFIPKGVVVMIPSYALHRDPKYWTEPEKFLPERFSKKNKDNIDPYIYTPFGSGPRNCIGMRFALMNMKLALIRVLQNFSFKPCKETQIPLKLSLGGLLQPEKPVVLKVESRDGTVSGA
Sequence of Apoptosis regulator Bcl-2 (Homo sapiens) (P10415 whole entry, looked up): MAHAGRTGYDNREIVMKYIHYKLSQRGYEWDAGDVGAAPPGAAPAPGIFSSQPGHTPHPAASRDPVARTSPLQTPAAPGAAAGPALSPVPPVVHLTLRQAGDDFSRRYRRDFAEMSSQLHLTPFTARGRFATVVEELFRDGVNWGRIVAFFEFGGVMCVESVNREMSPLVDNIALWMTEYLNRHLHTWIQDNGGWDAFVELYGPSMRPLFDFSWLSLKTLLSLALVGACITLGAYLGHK
Sequence of Cytochrome P450 2C19 (Homo sapiens) (P33261 whole entry, looked up): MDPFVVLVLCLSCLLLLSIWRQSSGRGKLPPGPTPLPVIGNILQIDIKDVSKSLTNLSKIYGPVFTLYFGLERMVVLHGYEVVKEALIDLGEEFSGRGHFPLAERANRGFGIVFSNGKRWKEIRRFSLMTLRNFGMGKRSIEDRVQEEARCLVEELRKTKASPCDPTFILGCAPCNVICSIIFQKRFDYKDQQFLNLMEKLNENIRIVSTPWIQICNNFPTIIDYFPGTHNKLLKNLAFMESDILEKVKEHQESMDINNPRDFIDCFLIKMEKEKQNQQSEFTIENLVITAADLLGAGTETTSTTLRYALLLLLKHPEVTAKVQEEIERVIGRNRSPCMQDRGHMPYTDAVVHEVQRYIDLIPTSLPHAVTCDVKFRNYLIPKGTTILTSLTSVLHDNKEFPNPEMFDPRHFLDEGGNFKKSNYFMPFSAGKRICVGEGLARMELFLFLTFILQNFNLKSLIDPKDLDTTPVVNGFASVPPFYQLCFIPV
Sequence of Caspase-3 (Homo sapiens) (P42574 whole entry, looked up): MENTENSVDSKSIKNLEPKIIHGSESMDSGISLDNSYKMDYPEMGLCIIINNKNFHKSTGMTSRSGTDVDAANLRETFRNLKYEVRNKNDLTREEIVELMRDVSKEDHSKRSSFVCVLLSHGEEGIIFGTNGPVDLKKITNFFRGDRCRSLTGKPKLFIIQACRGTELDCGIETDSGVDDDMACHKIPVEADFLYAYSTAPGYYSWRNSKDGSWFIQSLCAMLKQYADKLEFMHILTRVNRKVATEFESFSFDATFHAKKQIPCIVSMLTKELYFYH

CS(=O)(=O)c1ccc(C(=O)C2C(=O)CCCC2=O)c([N+](=O)[O-])c1
active: [11] 18.4 µM
inactive: all other assays above

CC(C)N1C(=O)c2ccccc2NS1(=O)=O
active: [13] 50 µM
not listed: [12]
inactive: all other assays above

N#CN=C1SCCN1Cc1ccc(Cl)nc1
active: [13] 28.6 µM | [14] 34.1 µM | [19] 30.6 µM
inactive: all other assays above

CCCCC(O)(Cn1cncn1)c1ccc(Cl)cc1Cl (configuration not stated)
inactive: [1] | [3] | [5] | [8] | [9] | [10] | [12]
active: [2] 74.6 µM | [4] 68.4 µM | [6] 65.6 µM | [7] 59.5 µM | [11] 87.4 µM | [13] 80.1 µM | [14] 83.2 µM | [15] 78.5 µM | [16] 73.8 µM | [17] 46.4 µM | [18] 59 µM | [19] 85.6 µM | [20] 77.4 µM

Clc1cccc(C(Cl)(Cl)Cl)n1
active: [13] 2.9 µM
not listed: [12]
inactive: all other assays above

CO/N=C(/C1=NOCCO1)c1ccccc1Oc1ncnc(Oc2ccccc2Cl)c1F
inactive: [1] | [3] | [8] | [9] | [10]
active: [2] 31.3 µM | [4] 18.2 µM | [5] 27.7 µM | [6] 23.6 µM | [7] 29.7 µM | [11] 13.1 µM | [13] 21.1 µM | [14] 29.5 µM | [15] 25.8 µM | [16] 25.2 µM | [17] 7.94 µM | [18] 14.2 µM | [19] 30.5 µM | [20] 25.1 µM
